Measurements: PubChem BioAssay (NCI)
This is part of a sample that, as a whole, favours compounds with a hit. Of some 79,000 tested, about 15% had one in any assay. A number with no mark means an inactive call. The source made the active and inactive calls. No stated cut-off is given here; in the data, active means growth inhibition above about 70%; inactive means the rest.

What was measured:
[1] = NCI Yeast Anticancer Drug Screen. Data for the rad50 strain (AID 155);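 further: 0% = growth of vehicle-only cultures of the same strain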; settings: S. cerevisiae rad50 strain growth inhibition; at 50.0 µM; active compounds read high
Summary of the method: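 Compounds were tested on a yeast strain with an engineered DNA damage repair alteration; the reported value is growth inhibition normalised to vehicle treatment.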

[2] = NCI Yeast Anticancer Drug Screen. Data for the mec2-1 strain (AID 157); settings: S. cerevisiae mec2-1 strain, at 50.0 µM, active compounds read high
Summary of the method: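 Vehicle-treated cultures served as reference for growth inhibition of compound-exposed mec2-1 yeast.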

[3] = NCI Yeast Anticancer Drug Screen. Data for the sgs1 mgt1 strain (AID 161);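 further: 0% = growth of cultures given vehicle only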; settings: S. cerevisiae sgs1 mgt1 strain, at 50.0 µM, active compounds read high
Summary of the method: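 Mutant yeast exposed to compound; growth scored against vehicle-only wells.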

[4] = NCI Yeast Anticancer Drug Screen. Data for the cln2 rad14 strain (AID 165);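 further: 0% = growth equal to vehicle treated cultures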; settings: S. cerevisiae cln2 rad14 strain, at 50.0 µM, active compounds read high
Summary of the method: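 Each compound was tested on cln2 rad14 yeast. Inhibition of growth was calculated against vehicle-exposed controls.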

[5] = NCI Yeast Anticancer Drug Screen. Data for the bub3 strain (AID 167); settings: S. cerevisiae bub3 mutant strain, at 50.0 µM, active compounds read high
Summary of the method: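 Growth of a checkpoint-deficient yeast mutant is measured after compound exposure. Values represent inhibition relative to vehicle.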

[6] = NCI Yeast Anticancer Drug Screen. Data for the mlh1 rad18 strain (AID 175); settings: S. cerevisiae mlh1 rad18 strain growth inhibition; at 50.0 µM; active compounds read high
Summary of the method: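 Vehicle-treated cultures served as the reference for growth inhibition in a yeast strain carrying DNA damage repair alterations exposed to each compound.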

Structure (SMILES) | growth inhibition [1] | growth inhibition [2] | growth inhibition [3] | growth inhibition [4] | growth inhibition [5] | growth inhibition [6]
O=S(=O)(O)c1ccc(Cl)c(Cl)c1 | -0.35% | -15% | -3.4% | 15.4% | -19.5% | -2.25%
COc1ccc(OC)c(/C=C2\CCc3ccccc3C2=O)c1 | 17.4% | -30.1% | 27.5% | 7.4% | 47.7% | -23.6%
COC(=O)c1ccc(C(C)C)cc1 | 2.95% | 11.8% | -1.35% | 16.1% | 0.3% | 4.05%
O=c1cc(-c2ccccc2)nc2cc(-c3ccco3)[nH]n12 | -8.1% | -14.7% | -6.05% | 7.9% | -2.6% | -3.85%
COC(=O)C(O)c1ccccc1 (centres undefined) | 21.4% | 11.3% | 5.55% | 23.7% | 11.1% | 20%
CC1=NN(c2ccccc2)C(=O)/C1=C\N1CC(=O)NC1=S | -50.9% | -46% | -11.3% | 5.45% | -49% | -30.4%
CC(CN1CCCCC1)NC(=O)c1scnc1-c1ccccc1 (centres undefined) | -5.45% | -10% | -9.15% | -2.5% | -1.55% | -4.55%
Cc1cc(/C=C/c2ccc3cc(N(C)C)ccc3[n+]2C)c(C)n1-c1ccccc1 | 87.2% (active) | 87.2% (active) | 92.8% (active) | 93.2% (active) | 70.8% (active) | 95.8% (active)
CCCCCCCCCCC(C)Br (centres undefined) | 19.9% | -12.1% | 10.3% | 1.3% | 28.6% | 1.75%
CCN1C(=O)/C(=C/C=C/N(C)c2ccccc2)SC1=S | 0.9% | -13.3% | 3.25% | 9.05% | 20.9% | 7.85%
NNc1ccccc1C(=O)O | 4.4% | -3.05% | -2.55% | -4.15% | -2% | 14.8%
COC(=O)Nc1nc2ccc(C(=O)c3ccc(F)cc3)cc2[nH]1 | -9% | -6.35% | -30.2% | -26.4% | -17.5% | -43.9%
O=C1Cc2ccccc2C(=O)O1 | 25.9% | -16.5% | 1.95% | -22.1% | -5.15% | 15.6%
COc1cc(C(=O)NC(=S)Nc2ccc3ccccc3c2)cc(OC)c1OC | 11.3% | 2.6% | 6.25% | -6.15% | -3.4% | 13.1%
COc1ccc(NC(=O)CCl)cc1 | 29.7% | 12.8% | 24.4% | 17.9% | 36.7% | 23.6%
COc1cc(/C=C/C(=O)c2ccccc2)cc(OC)c1OC | -4.7% | -5.8% | -3% | 34.5% | -18.1% | -2.3%
c1ccc2c(N3CCCCC3)ncnc2c1 | 0.85% | -1% | -4.65% | 4.8% | 2.15% | -3%
NC(C(=O)O)C(O)c1ccco1 (centres undefined) | 6.6% | -0.1% | 3.95% | 13.8% | 3.75% | 6.75%
Nc1ncnc2c1nc(N)n2C1OC(CO)C(O)C1O (centres undefined) | -2.6% | -17.9% | 0.4% | -23.4% | 15.3% | 0%
CCNCCCCNCCCCNCCCCNCCCCNCC | -16.6% | 4.25% | -6.1% | 11.2% | 3.95% | 6.7%

Structure (SMILES) | growth inhibition [1] | growth inhibition [2] | growth inhibition [3] | growth inhibition [4] | growth inhibition [5] | growth inhibition [6]
CCCC[P+](c1ccccc1)(c1ccccc1)c1ccccc1 | 45.5% | 40% | 48.4% | 37.2% | 33.1% | 65.2%
CCCCNC(=O)C(=O)NCCCC | 10.8% | 7.2% | 4.6% | 28.6% | 7% | 1.75%
O=C(NCO)c1ccccc1 | 36.2% | 1.95% | -1.65% | 7.75% | 13.9% | 27.9%
COc1cc(/C=N\Nc2ccccc2)ccc1OC(=O)c1ccccc1 | 25.1% | 8.95% | 41.4% | 23.9% | 11.8% | 17.6%
NCCCN | 8.9% | -7.05% | -11.1% | -5.9% | 3.6% | 6.55%
CN(C)/N=C/c1ccccc1O | 1% | 4% | -16.9% | -6.85% | -21.6% | 2.9%
CNc1nc(NC)c2cn[nH]c2n1 | 17.7% | 2.3% | 20.2% | -9.25% | -3.9% | 16.1%
CC(=O)NCc1cc(C)c(C)cc1C | 12.5% | -20.1% | 1.25% | 9.15% | 5.3% | 8.5%
CCNc1nc2c(cnn2C)c(=O)[nH]1 | -16.6% | 28.4% | 4.4% | -34.1% | 28.1% | 29.4%
CC(=O)c1ccc(C)c(N)c1 | -4.15% | 0.15% | 6.25% | -0.6% | -2.15% | 27.4%
O=C(c1ccc(Cl)cc1)c1ccccc1Cl | 37.9% | -8.3% | 41.3% | -41.1% | 25% | 19%
CC(C)NC(=O)OCc1c(COC(=O)NC(C)C)c(-c2ccc(Cl)c(Cl)c2)n2c1SCC2 | 33.9% | -7.95% | 15.9% | -1.35% | 2.9% | 52.9%
O=C(N/N=C\c1cc(Br)cc(Br)c1O)N/N=C/c1cc(Br)cc(Br)c1O | 41.4% | 10.2% | 43% | 21.9% | 39% | 33.2%
C#Cc1cccc(NC(=O)c2ccc(Cl)cc2Cl)c1 | 9.95% | -9.7% | 26.6% | 24.2% | 25% | 15.7%
c1ccc(/C(=N\N=C(/c2ccccc2)c2cccs2)c2cccs2)cc1 | 18.3% | -23.1% | 25.7% | -2.8% | 23.6% | 10.6%
O=C(O)CCC(=O)OC(C1CO1)C(OC(=O)CCC(=O)O)C1CO1 (centres undefined) | -0.85% | -16.5% | -7.3% | 3.3% | -11.6% | -44.7%
CCOC(=O)/C(=C/c1ccc(OC)cc1)N(CC)CC | -45.8% | -22.7% | -17.4% | 0.5% | -19.1% | -20.4%
COS(=O)(=O)c1ccc(Br)cc1 | -6% | -23.4% | -17.3% | -60.8% | 0.6% | -26.2%
C/C(O)=C(\C=N\C(N)=S)C(=O)Nc1ccccc1 | -4.6% | -8.1% | -23.9% | -0.55% | -2.45% | 3.7%
CCCCC(=O)c1ccc(OC)cc1 | 1.9% | -8.4% | 2.75% | 6.75% | – | -6.4%
